Shown are actives, neighbours in structure and some others; about 4.2% of the full set was active somewhere.
hgDAF12 agonist = H. glycines DAF-12 receptor agonists, primary screen, cell-based, luminescence, HEK293, GAL4 fusion, UAS-luciferase; Nuclear hormone receptor DAF-12 (Heterodera glycines), GAL4 fusion; HEK293 GAL4-hgDAF12 UAS-luciferase reporter, agonist luminescence; normalized to butyrate control; activation, % at 6.8 µM; 1.8% of 370,000 active; AID 687014, 2013;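 active = activation above a cutoff set at the mean of all screened compounds plus 3 SD, cut at about 10% in these data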;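 note: 0% = DMSO wells and 100% = sodium butyrate wells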
DAX1 inh = DAX1 (NR0B1) inhibitors on StAR promoter, primary screen, cell-based, luminescence, SF-1 (NR5A1), full-length DAX-1; 1.1% of 370,000 active; HEK293T StAR-luciferase reporter, SF-1/DAX-1 repression relief; inhibition, % at 6.8 µM;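 active = inhibition above the mean over all tested compounds plus 3 SD, cut at about 3.6% in these data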;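 note: 0% = DAX-1 cells with DMSO and 100% = cells lacking DAX-1 with DMSO; higher inhibition means more luminescence from relief of DAX-1 repression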
SMARCA2 act = SMARCA2 (BRM) function activators, primary screen, cell-based, luminescence, high throughput. MG213 cells, MMTV-luciferase reporter, dexamethasone, overnight. activation, % at 9.1 µM. 1% of 370,000 active. AID 652017, 2013; in the data active = activation above about 7.8%;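 note: 0% = vehicle wells and 100% = reference activator wells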
ssDAF12 agonist = S. stercoralis DAF-12 nuclear receptor activators, primary screen, cell-based, luminescence, HEK293, GRIP1 co-expression, lit1-tk-luc; Nuclear hormone receptor DAF-12 (Strongyloides stercoralis); HEK293 ssDAF-12/GRIP1 lit1-tk-luc reporter; % of 3 µM dafachronic acid response; activation, % at 6.8 µM; 1% of 370,000 active; AID 652126, 2013;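 active = activation above the mean over all tested compounds plus 3 SD, cut at about 0.9% in these data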;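 note: 0% = DMSO-only wells and 100% = 3 µM delta7-dafachronic acid wells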
hcDAF-12 act = H. contortus DAF-12 nuclear receptor activators, primary screen, cell-based, luminescence, HEK293, lit1-tk-luc reporter; AID 652067, 2013; HEK293 hcDAF-12 lit1-tk-luc reporter; 0% DMSO, 100% Δ7-dafachronic acid; activation, % at 6.8 µM; 1.4% of 370,000 active;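 active = activation above the mean of all tested compounds plus 3 SD, cut at about 5.5% in these data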;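 note: 100% = response to 3 µM Δ7-dafachronic acid high control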
LXRb hcDAF ctr = LXR agonists, Gal4 luciferase reporter, confirmation, counter-screen for hcDAF-12 agonist project, cell-based, luminescence, HEK293, H. contortus campaign | shares compounds with hcDAF-12 act | HEK293 Gal4-LXR tk-luc reporter, 24 h; normalized: DMSO 0%, positive control 100% | activation, % at 6.8 µM | 3,400 tested, under 10 active;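 active = mean percent activation of the reporter above a cutoff set as the average over tested compounds plus their standard deviation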
Target sequence (P55055 whole entry, looked up, the tested form may be a part): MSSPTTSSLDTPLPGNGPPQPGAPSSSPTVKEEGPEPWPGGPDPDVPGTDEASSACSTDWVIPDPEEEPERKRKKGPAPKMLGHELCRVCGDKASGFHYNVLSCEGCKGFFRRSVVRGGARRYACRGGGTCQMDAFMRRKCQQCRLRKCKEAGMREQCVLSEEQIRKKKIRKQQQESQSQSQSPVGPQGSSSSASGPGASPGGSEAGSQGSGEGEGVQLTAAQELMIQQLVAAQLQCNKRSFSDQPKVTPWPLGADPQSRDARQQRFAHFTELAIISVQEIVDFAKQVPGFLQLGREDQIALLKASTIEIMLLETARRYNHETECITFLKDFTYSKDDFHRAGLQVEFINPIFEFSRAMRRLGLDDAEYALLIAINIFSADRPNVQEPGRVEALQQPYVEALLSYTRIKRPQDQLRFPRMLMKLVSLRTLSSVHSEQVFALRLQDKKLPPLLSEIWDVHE
hcDAF12 conf = H. contortus DAF-12 receptor agonists, confirmation, cell-based, luminescence, HEK293, lit1-tk-luc, triplicate. shares compounds with hcDAF-12 act. HEK293 hcDAF-12 lit1-tk-luc reporter; % of Δ7-dafachronic acid response. activation, % at 6.8 µM. 61% of 3,400 active;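 active = mean activation across triplicate tests above the threshold derived from the earlier primary screen, cut at about 5.5% in these data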;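 note: 0% = DMSO only wells and 100% = 3 µM Δ7-dafachronic acid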
The depositor's hits bear a star.

`CCCCOCCCNC(=O)C[C@H]1C[C@@]2(C(=O)OC)C(=C[C@H](C(C)(C)C)O[C@@H]2C)N(Cc2cccc3ccccc23)C1=O` gave hgDAF12 agonist -2, DAX1 inh -1, SMARCA2 act -4, ssDAF12 agonist -2 and hcDAF-12 act -2.
For CN(C)c1ccc(-c2nnc(-c3ccccc3F)o2)cc1 the results were hgDAF12 agonist 13*, DAX1 inh 3, SMARCA2 act 3, ssDAF12 agonist 1, hcDAF-12 act 10*, LXRb hcDAF ctr 2 and hcDAF12 conf 6.5*.
Screening COC(=O)C1CN(Cc2ccc(C)cc2)CCS(=O)(=O)N1Cc1cn(Cc2ccc(C)cc2)nn1 (stereo unspecified) returned hgDAF12 agonist 0, DAX1 inh 0, SMARCA2 act -6, ssDAF12 agonist -2 and hcDAF-12 act -2.
`O=C(Nc1ccccc1)Nc1cccc2nsnc12` gave hgDAF12 agonist 9, DAX1 inh 3, SMARCA2 act 5, ssDAF12 agonist 2.3*, hcDAF-12 act 8.9*, LXRb hcDAF ctr 1 and hcDAF12 conf 12*.
`CCOc1ccc2nc(SCC(=O)Nc3ccc4c(c3)OCCO4)[nH]c2c1` gave hgDAF12 agonist 3, DAX1 inh 0, SMARCA2 act -3, ssDAF12 agonist -1, hcDAF-12 act 7.3*, LXRb hcDAF ctr 0 and hcDAF12 conf 1.
Screening O=S1(=O)c2ccc(Br)cc2OC[C@H](Cc2ccccc2)N1Cc1cn(CCC2OCCCO2)nn1 returned hgDAF12 agonist 2, DAX1 inh 0, SMARCA2 act -4, ssDAF12 agonist -1 and hcDAF-12 act 0.
For Cc1nn(-c2ccc(Br)cc2)c(=O)c2ccccc12 the results were hgDAF12 agonist 11*, DAX1 inh 1, SMARCA2 act 7, ssDAF12 agonist 1.7*, hcDAF-12 act 11*, LXRb hcDAF ctr 1 and hcDAF12 conf 11*.
`N#CC(c1ccccc1O)N1N=C(c2ccccc2)CC1c1ccccc1` (stereo unspecified) gave hgDAF12 agonist 8, DAX1 inh 1, SMARCA2 act -1, ssDAF12 agonist 1.6*, hcDAF-12 act 9.2*, LXRb hcDAF ctr 1 and hcDAF12 conf 7.3*.
Screening COc1ccc(CNC2CCC23CCCCC3)cc1OC (stereo unspecified) returned hgDAF12 agonist -1, ssDAF12 agonist -2 and hcDAF-12 act -2.
For CC(=O)NCCC(=O)N1CCc2c([nH]c3ccccc23)C1c1cccc(C)c1 (stereo unspecified) the results were hgDAF12 agonist 9, DAX1 inh 0, SMARCA2 act -1, ssDAF12 agonist 0, hcDAF-12 act 7.1*, LXRb hcDAF ctr 0 and hcDAF12 conf 7.6*.
`Cc1ccc2nc(-c3ccc(CN4CCC(c5nc6ccccc6[nH]5)CC4)cc3)c(-c3ccccc3)nc2c1` gave hgDAF12 agonist -4, DAX1 inh -4, SMARCA2 act 5, ssDAF12 agonist -2 and hcDAF-12 act -4.
Nc1[nH]c2cc(C(F)(F)F)ccc2c1C(=O)NCc1ccc(F)cc1 was read as hgDAF12 agonist 0, DAX1 inh -1, SMARCA2 act -2, ssDAF12 agonist 0, hcDAF-12 act 7.0*, LXRb hcDAF ctr 0 and hcDAF12 conf 4.
Screening Clc1ccc(-c2nc3c4ccccc4ccn3c2Cc2ccsc2)cc1 returned hgDAF12 agonist 8, DAX1 inh 2, SMARCA2 act -1, ssDAF12 agonist 0, hcDAF-12 act 8.8*, LXRb hcDAF ctr 0 and hcDAF12 conf 5.8*.
For CC(C)CCN1CCN(Cc2cc3ccccc3[nH]2)CC1CCO (stereo unspecified) the results were hgDAF12 agonist 0, DAX1 inh 0, SMARCA2 act 3, ssDAF12 agonist 0, hcDAF-12 act 6.9*, LXRb hcDAF ctr 0 and hcDAF12 conf 7.0*.
Screening COCc1[nH]nc2c1C(c1ccc(F)cc1)N(c1ccc(OC)cc1)C2=O (stereo unspecified) returned hgDAF12 agonist -1, DAX1 inh 0, SMARCA2 act -4, ssDAF12 agonist -1 and hcDAF-12 act -1.
`CCn1c(SCC(=O)NCCc2ccccc2)nc2c([nH]c3ccccc32)c1=O` gave hgDAF12 agonist 4, DAX1 inh 1, SMARCA2 act -2, ssDAF12 agonist 0, hcDAF-12 act 7.2*, LXRb hcDAF ctr 0 and hcDAF12 conf 6.7*.
`COc1ccccc1NS(=O)(=O)c1cccc(NC(=O)Nc2ccccc2)c1` gave hgDAF12 agonist -1, DAX1 inh -1, SMARCA2 act -6, ssDAF12 agonist -2 and hcDAF-12 act -4.
Screening Cc1cccc(N=Nc2c(O)[nH]c3ccc(Br)cc23)c1 returned hgDAF12 agonist 7, DAX1 inh 0, SMARCA2 act 3, ssDAF12 agonist 1, hcDAF-12 act 12*, LXRb hcDAF ctr 0 and hcDAF12 conf 6.3*.
`CSc1cccc(NC(=O)c2cccc3cccnc23)c1` gave hgDAF12 agonist 11*, DAX1 inh 1, SMARCA2 act 3, ssDAF12 agonist 2.3*, hcDAF-12 act 12*, LXRb hcDAF ctr 1 and hcDAF12 conf 8.5*.
For O=C(Nc1ccc(Cl)c(S(=O)(=O)N2CCOCC2)c1)c1ccc(Cl)nc1 the results were hgDAF12 agonist -9, DAX1 inh -7, SMARCA2 act -4, ssDAF12 agonist -2 and hcDAF-12 act -3.
Screening COc1ccc(O)c(-c2cc(-c3ccc(F)cc3)n[nH]2)c1 returned hgDAF12 agonist 9, DAX1 inh 1, SMARCA2 act 4, ssDAF12 agonist 1.0*, hcDAF-12 act 7.6*, LXRb hcDAF ctr 1 and hcDAF12 conf 6.3*.
`CC(=O)NC(c1ccc(F)c(F)c1)c1nc(-c2ccncc2)cs1` (stereo unspecified) gave hgDAF12 agonist 0, DAX1 inh -2, SMARCA2 act -6, ssDAF12 agonist -1 and hcDAF-12 act -1.
CC(=O)N(/N=C1/C(=O)Nc2ccccc21)c1ccccc1 was read as hgDAF12 agonist 2, DAX1 inh 1, SMARCA2 act 1, ssDAF12 agonist 1.2*, hcDAF-12 act 12*, LXRb hcDAF ctr 1 and hcDAF12 conf 10*.
For CN(N=Cc1ccccc1O)c1ccc2ccccc2n1 the results were hgDAF12 agonist 12*, DAX1 inh 2, SMARCA2 act 5, ssDAF12 agonist 2.4*, hcDAF-12 act 8.6*, LXRb hcDAF ctr 2 and hcDAF12 conf 12*.

Bioassay records from PubChem BioAssay.
